# Experimental data as given in paper PMC10812921, “Transcriptional Coactivator BOB1 (OBF1, OCA-B) Modulates the Specificity of DNA Recognition by the POU-Domain Factors OCT1 and OCT2 in a Monomeric Configuration”.
# Legend:
# [1] = molecular target: POU1 (OCT1 POU domain) (human, UniProt P14859 260-458); experiment: EMSA-SELEX-seq; no BOB1; 20 mM Tris-HCl pH 7.6, 140 mM NaCl, 10% glycerol, 0.5 mM EDTA, 0.05% Triton X-100, 0.1 mg/mL BSA, 0.1 mg/mL poly(dI-dC), 5 mM DTT, room temperature, 20 min; high values mean tight binding; details: protein: recombinant; dsDNA, one strand shown
# Method in brief: (§1)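 After expression in E. coli BL21, tagged POU-domain proteins were purified under denaturing conditions and then renatured. Each binding reaction held 30 ng protein and 300 ng of a PCR-amplified double-stranded random 35-nt library in 20 μL Tris–HCl pH 7.6 binding buffer, with or without 28 ng coactivator protein, for 20 min at RT. Bands holding complexes were cut from native 6% PAGE, eluted and PCR-amplified across four rounds, and the output was Illumina-sequenced. The value given for binding preference is the share, in percent, of sequenced 8-mers fitting a motif pattern.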
# [2] = molecular target: T1, POU2 (OCT2 POU domain) (human, UniProt P09086 175-386); experiment: as above; details: protein: recombinant; dsDNA, one strand shown
# T1 sequence: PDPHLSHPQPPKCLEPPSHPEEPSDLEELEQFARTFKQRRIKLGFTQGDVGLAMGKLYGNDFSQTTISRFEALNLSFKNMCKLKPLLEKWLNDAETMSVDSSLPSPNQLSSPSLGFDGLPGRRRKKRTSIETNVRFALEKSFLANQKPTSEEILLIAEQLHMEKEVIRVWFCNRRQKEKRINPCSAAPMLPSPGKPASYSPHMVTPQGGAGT
# Method in brief: as §1
# [3] = molecular target: POU1 (OCT1 POU domain);BOB1 (OBF1, OCA-B) (human;human, UniProt P14859;Q16633 260-458;1-256, |); experiment: EMSA-SELEX-seq; with BOB1 (ternary complex band); 20 mM Tris-HCl pH 7.6, 140 mM NaCl, 10% glycerol, 0.5 mM EDTA, 0.05% Triton X-100, 0.1 mg/mL BSA, 0.1 mg/mL poly(dI-dC), 5 mM DTT, room temperature, 20 min; high values mean tight binding; details: protein: recombinant;recombinant; copies: 1;1; dsDNA, one strand shown
# Method in brief: as §1
# [4] = molecular target: T2, POU2 (OCT2 POU domain);BOB1 (OBF1, OCA-B) (human;human, UniProt P09086;Q16633 175-386;1-256, |); experiment: as above; details: protein: recombinant;recombinant; copies: 1;1; dsDNA, one strand shown
# T2 sequence 1: T1 sequence
# T2 sequence 2: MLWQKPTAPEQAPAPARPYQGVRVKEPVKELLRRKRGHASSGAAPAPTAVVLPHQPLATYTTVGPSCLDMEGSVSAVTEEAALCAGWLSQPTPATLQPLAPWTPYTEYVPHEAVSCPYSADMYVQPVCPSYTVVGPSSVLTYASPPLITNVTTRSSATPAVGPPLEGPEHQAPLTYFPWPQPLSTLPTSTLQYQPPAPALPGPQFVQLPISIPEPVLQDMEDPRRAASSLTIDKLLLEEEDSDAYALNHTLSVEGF
# Method in brief: as §1
# Sequence of POU1 (OCT1 POU domain) (P14859 260-458): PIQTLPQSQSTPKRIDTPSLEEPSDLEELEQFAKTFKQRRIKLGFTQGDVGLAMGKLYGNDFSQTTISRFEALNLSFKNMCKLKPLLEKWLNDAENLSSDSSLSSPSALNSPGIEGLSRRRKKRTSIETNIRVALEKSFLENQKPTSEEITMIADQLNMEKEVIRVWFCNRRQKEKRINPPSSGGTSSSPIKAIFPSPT
Sequence,binding signal [1],binding signal [2],binding signal [3],binding signal [4]
AGAGCAAT,0.0355 % of ANNNNAAN 8-mers,0.0443 % of ANNNNAAN 8-mers,0.0332 % of ANNNNAAN 8-mers,0.0363 % of ANNNNAAN 8-mers
ATTCCAAC,0.0339 % of ANNNNAAN 8-mers,0.0432 % of ANNNNAAN 8-mers,0.0269 % of ANNNNAAN 8-mers,0.0223 % of ANNNNAAN 8-mers
ACCGGAAT,0.0412 % of ANNNNAAN 8-mers,0.0489 % of ANNNNAAN 8-mers,0.0398 % of ANNNNAAN 8-mers,0.0454 % of ANNNNAAN 8-mers
AGGATAAC,0.0263 % of ANNNNAAN 8-mers,0.0437 % of ANNNNAAN 8-mers,0.0293 % of ANNNNAAN 8-mers,0.0355 % of ANNNNAAN 8-mers
AAATTAAG,0.303 % of ANNNNAAN 8-mers,0.342 % of ANNNNAAN 8-mers,0.238 % of ANNNNAAN 8-mers,0.319 % of ANNNNAAN 8-mers
ACAAGAAT,0.0454 % of ANNNNAAN 8-mers,0.0518 % of ANNNNAAN 8-mers,0.0437 % of ANNNNAAN 8-mers,0.0512 % of ANNNNAAN 8-mers
AATACAAA,0.134 % of ANNNNAAN 8-mers,0.108 % of ANNNNAAN 8-mers,0.148 % of ANNNNAAN 8-mers,0.121 % of ANNNNAAN 8-mers
AAGAGAAG,0.0339 % of ANNNNAAN 8-mers,0.0403 % of ANNNNAAN 8-mers,0.0402 % of ANNNNAAN 8-mers,0.0438 % of ANNNNAAN 8-mers
ACTGAAAC,0.0164 % of ANNNNAAN 8-mers,0.019 % of ANNNNAAN 8-mers,0.0238 % of ANNNNAAN 8-mers,0.0173 % of ANNNNAAN 8-mers
AACGCAAG,0.016 % of ANNNNAAN 8-mers,0.0219 % of ANNNNAAN 8-mers,0.0222 % of ANNNNAAN 8-mers,0.0281 % of ANNNNAAN 8-mers
AAATTAAC,0.334 % of ANNNNAAN 8-mers,0.33 % of ANNNNAAN 8-mers,0.188 % of ANNNNAAN 8-mers,0.196 % of ANNNNAAN 8-mers
ATAGAAAC,0.0328 % of ANNNNAAN 8-mers,0.0455 % of ANNNNAAN 8-mers,0.0339 % of ANNNNAAN 8-mers,0.0355 % of ANNNNAAN 8-mers
AATCGAAT,0.087 % of ANNNNAAN 8-mers,0.0926 % of ANNNNAAN 8-mers,0.078 % of ANNNNAAN 8-mers,0.0916 % of ANNNNAAN 8-mers
AGGAAAAG,0.1 % of ANNNNAAN 8-mers,0.08 % of ANNNNAAN 8-mers,0.133 % of ANNNNAAN 8-mers,0.0702 % of ANNNNAAN 8-mers
AGTTCAAG,0.0297 % of ANNNNAAN 8-mers,0.0276 % of ANNNNAAN 8-mers,0.0359 % of ANNNNAAN 8-mers,0.0314 % of ANNNNAAN 8-mers
